Data from publication PMC4552634, “A New Set of Chemical Starting Points with Plasmodium falciparum Transmission-Blocking Potential for Antimalarial Drug Discovery” (PLoS ONE, 2015).
Hit rate of the full screen: of about 13,000 compounds, about 3,200 (25%) showed an effect of 50% or more. Some of the results follow.

Tested on: P. falciparum stage V gametocytes
Design: BacTiter-Glo ATP luminescence viability of purified stage V gametocytes in 384-well plates, per cent inhibition versus DMSO
Conditions: 48 h, 5 µM; inhibitor

Structure (SMILES)	% Inhibition
CN1CCN(c2ccc3nc(-c4ccc5nc(-c6ccc(O)cc6)[nH]c5c4)[nH]c3c2)CC1 [TCMDC-125507]	11.14%
CCCc1cc(Cc2cnc(N)nc2N)cc(CC)c1O [TCMDC-138059]	-83.65%
OC1CCCN(Cc2cccc(-c3ccc(-c4nc5ccccc5[nH]4)cc3)c2)C1 (centres unmarked) [TCMDC-133817]	-22.44%
CC(=NNC(=S)NCc1ccco1)c1ccccn1 [TCMDC-137906]	99.6%
COc1ccc(NS(=O)(=O)c2ccc(C(=O)Nc3ccc(C(F)(F)F)cc3)cc2)cc1N1CCN(CC2CC2)CC1 [TCMDC-141778]	-16.52%
COc1ccc(N2CCN(c3nc(Nc4ccc(NC(C)=O)cc4)nc(N4CCCC4)n3)CC2)cc1 [TCMDC-123875]	-17.97%
O=C(O)C(F)(F)F.O=C1CCCN1CCCNCc1cccc(-c2cccc(-c3nc4cc(C(F)(F)F)ccc4[nH]3)c2)c1 [TCMDC-132754]	-20.15%
N#Cc1ccc(N[C@@H](CC2CCCCC2)C(=O)Nc2ccc(-c3ccccc3)cc2)c2ccccc12 [TCMDC-136629]	57.71%
Cc1cc(NN=Cc2ccccc2F)c2cccc(C)c2n1 [TCMDC-142068]	-42.7%
COc1ccc(CCNCc2ccc3c(C)cc(N)nc3c2)cc1 [TCMDC-138096]	41.14%
COc1ccc(-n2ccnc2)cc1CNC1CCN(CC2Cn3c(=O)ccc4ccc(F)c2c43)CC1 (centres unmarked) [TCMDC-134407]	-10.31%
c1ccc2c(c1)CN(CC1CC1)CC1(CCN(Cc3c[nH]c4cnccc34)CC1)O2 [TCMDC-133375]	-19.67%
CC1CCN(CCNC(=O)c2ccc3c(=O)n(Cc4ccc(Cl)cc4)c(=S)[nH]c3c2)CC1 [TCMDC-125693]	-28.57%
Cc1cccc2nc(-c3ccc(-c4cccc(CN5CCCC(O)C5)c4)s3)[nH]c12.O=C(O)C(F)(F)F (centres unmarked) [TCMDC-133834]	-3.04%
Cc1cccc2[nH]c(-c3ccc(-c4cccc(NC(=O)Nc5ccccc5)c4)cc3)nc12 [TCMDC-133155]	0.6364%
OC(CNc1ccnc(Nc2ccccc2)n1)c1ccc(C(F)(F)F)cc1 (centres unmarked) [TCMDC-136598]	-1.002%
OC(CNCCCCCCNCC(O)c1ccc(Cl)c(Cl)c1)c1ccc(Cl)c(Cl)c1 (centres unmarked) [TCMDC-141987]	99.2%
CCCCn1c(Sc2ccc(C#N)c([N+](=O)[O-])c2)nnc1-c1cccc(Cl)c1 [TCMDC-135579]	86.95%
O=C(c1ccc(Br)o1)N1N=C(c2cccs2)CC1c1ccc(Br)cc1 (stereo not drawn) [TCMDC-125623]	10.04%
CC(Nc1ccnc2cc(Cl)ccc12)c1ccc(S(N)(=O)=O)cc1 (stereo not drawn) [TCMDC-125107]	16.92%
CC(=O)Nc1cccc(Nc2c3ccccc3nc3ccccc23)c1 [TCMDC-123741]	-71.42%
Cc1cc(Cl)c(S(=O)(=O)N2CCc3ccccc32)cc1OCC(=O)NC1CCCCC1 [TCMDC-124369]	-19.22%

Structure (SMILES)	% Inhibition
Cc1ccc(OCC2CCN(c3ncc(C(=O)NCCCN4CCCC4=O)cc3Cl)CC2)cc1 [TCMDC-134056]	53.1%
N#Cc1cccc(C(=O)Nc2cccc(-c3ccc(C(=O)Nc4cccnc4)cc3)c2)c1 [TCMDC-133695]	-12.11%
COc1cccc(CCNCCCCCCNCCc2ccc(Cl)cc2)c1 [TCMDC-131284]	113.2%
COC(=O)c1ccc(-c2ccc(C(=O)NCC3CCN(c4nc(N)c5cc(OC)c(OC)cc5n4)CC3)cc2)cc1 [TCMDC-138721]	127%
CN(C)CCOc1cc(NC(=O)Nc2ccc(-c3ccccc3)cc2)ccc1I [TCMDC-139150]	-45.78%
Cc1cccc2nc(-c3ccc(-c4cccc(NC(=O)NCc5cccc(F)c5)c4)s3)[nH]c12 [TCMDC-133285]	-13.08%
CCCCCCCSc1ccc(CC(C)NCC(O)c2cccc(Cl)c2)cc1 (centres unmarked) [TCMDC-131493]	21.35%
N#Cc1cccc(C(=O)N2CCOC(CCN3CCC(c4ccccc4)CC3)(c3ccc(Cl)c(Cl)c3)C2)c1 (centres unmarked) [TCMDC-135335]	20.78%
CN1CCc2cc(NC(=O)c3cc4ccccc4s3)cc(-c3ccccc3)c2CC1 [TCMDC-141733]	18.19%
O=C(Nc1ccc(C(=O)N2CCN(CCN3CCN(c4cccc(C(F)(F)F)c4)CC3)CC2)cc1)c1ccc(OC(F)(F)F)cc1 [TCMDC-138147]	-46.71%
O=C(NCCCNc1ccnc2cc(Cl)ccc12)c1ccccc1F [TCMDC-125231]	46.84%
O=C(NC1CCC(CN2CCC(c3c[nH]c4ccccc34)CC2)CC1)c1ccc(-c2cc(C(F)(F)F)ccc2Cl)o1 (stereo not drawn) [TCMDC-140350]	-5.918%
O=C(COc1ccc(Cl)cc1)N1CCC(CN2CCC(c3c[nH]c4ccccc34)CC2)CC1 [TCMDC-139943]	-35.41%
O=C(Nc1nccs1)c1sc2ccccc2c1O [TCMDC-124521]	-6.294%
CCNc1cc(C)nc(Nc2ccc(NC(=O)Cc3ccc(OC)cc3)cc2)n1 [TCMDC-124983]	15.74%
CO/C(=C\C=C\c1cc2cc(Cl)c(Cl)cc2[nH]1)C(=O)NCCCN1CCN(C2CCCCC2)CC1 [TCMDC-139296]	-42.38%
Cc1cc(N2CCCC2)nc(Nc2ccc(NC(=O)c3ccccc3F)cc2)n1 [TCMDC-124710]	-34.77%
CCN(CC)CCNC(=O)c1ccc(N=Cc2c(O)[nH]c3ccc(S(=O)(=O)Cc4c(Cl)cccc4Cl)cc23)cc1 [TCMDC-135945]	35.17%
COc1ccc(S(=O)(=O)N(CCCN2CCN(C)CC2)Cc2csc(-c3ccc(CNCc4ccccc4)cc3)n2)cc1 [TCMDC-141599]	65.47%
O=C(Nc1cccc(-c2cccc(-c3nc4ccc(C(F)(F)F)cc4[nH]3)c2)c1)c1cccnc1Cl [TCMDC-136838]	-52.15%
COc1ccc(NC(=O)Nc2cc(C)nc3cccnc23)cc1Cn1ccnc1 [TCMDC-140647]	-24.24%
Cc1cc(N(C)C)nc(Nc2ccc(NC(=O)C3CCCCC3)cc2)n1 [TCMDC-124978]	11.42%

Structure (SMILES)	% Inhibition
O=C(/C=C/c1ccc(Cl)c(Cl)c1)NCCCCCN1CC[C@H](NC(=O)/C=C/c2ccccc2)C1 [TCMDC-139561]	-7.699%
Cc1nc(N)nc(N)c1-c1ccc(Br)cc1 [TCMDC-137374]	-63.84%
COc1ccc(C(=O)CCC(=O)N(Cc2ccc(-c3ccc(CNCc4cccnc4)cn3)cc2)C2CCN(Cc3ccccc3)CC2)cc1F [TCMDC-141504]	91.04%
O=C(C(=O)c1ccc(Nc2ccnc3cc(-c4ccccn4)ccc23)cc1)c1ccccc1 [TCMDC-138204]	-8.545%
Cc1nc2ccc3ccc(CNc4ccc5c(c4)CN([C@@H](CCC(=O)O)C(=O)O)C5=O)cc3c2c(=O)[nH]1 [TCMDC-131928]	20.65%
CCc1sc(N2CCN(C)CC2)nc1C(=O)Nc1ccc(F)cc1C(F)(F)F [TCMDC-134298]	16.91%
O=C(/C=C/c1ccc(Cl)cc1)NCCCCCN1CCN(C(=O)Nc2ccc(Cl)c(C(F)(F)F)c2)CC1 [TCMDC-136093]	12.32%
Cc1ccc(C)c(NC(=O)CC2C(=O)N(c3ccccc3)C(=S)N2Cc2ccco2)c1 (centres unmarked) [TCMDC-124000]	88.68%
O=C(/C=C/c1ccc(C(F)(F)F)cc1)N1CCC(CCN2CCC(c3c[nH]c4ccccc34)CC2)CC1 [TCMDC-139761]	107.6%
COc1ccc2nc3cc(Cl)ccc3c(NCCO)c2c1 [TCMDC-124272]	0.5882%
COc1ccc(NC(=O)c2ccc(-c3nc(-c4ccccc4)cs3)cc2)cc1N1CCN(C)CC1 [TCMDC-138980]	-14.93%
CCNc1cc(C(=O)N[C@@H](Cc2ccccc2)[C@H](O)CNC(C)(C)c2cccc(OC)c2)cc(N2CCCC2=O)c1 [TCMDC-138895]	-11.4%
O=c1cc(NCCC2CC=CCN2Cc2ccc(Cl)c(Cl)c2)[nH]c2ccccc12 (centres unmarked) [TCMDC-139445]	3.776%
COc1ccc(-c2cc(C(=O)N[C@@H](CC3CCCCC3)C(=O)NCCN3CCCC3)ccc2O)cc1 [TCMDC-140802]	56.09%
COc1c(C(=O)NC2CCN(Cc3ccccc3)C2)cnc2ccccc12 (centres unmarked) [TCMDC-138996]	-11.57%
O=C(NC1CCC(CN2CCC(c3c[nH]c4ccccc34)CC2)CC1)c1cnn(-c2ccccc2)c1-c1ccccc1Cl (stereo not drawn) [TCMDC-140375]	25.23%
CCCCCCN1CCC(NCc2ccc(Cl)cc2)CC1 [TCMDC-141666]	71.31%
COc1ccc(Nc2nccc(N3CCC(NC(=O)Nc4cccc(OC)c4)C3)n2)cc1 (centres unmarked) [TCMDC-133616]	-47.96%
CC(C)(C)c1ccc(CN2CCCCC(NC(=O)c3cc(-c4cccc(Cl)c4)cs3)C2)cc1 (stereo not drawn) [TCMDC-134468]	-11.91%
O=c1cc(NCCCNCc2ccc(Cl)c(Cl)c2)[nH]c2ccc(C(F)(F)F)cc12 [TCMDC-139407]	4.234%
O=S(=O)(NCCN1CCCC1)c1ccc(-c2ccc(CNCc3ccccc3)cc2)cc1F [TCMDC-132236]	50.96%
